Laboratory results as given in PubChem BioAssay (Tox21).
Several values for one entry are separate records, joined by “and”; a condition that tells them apart may be missing. Equal values may be shown once. Results filed as inconclusive are left out. The source holds several records for some structures; these can differ, active in one and inactive in another. Activity calls are given as the source filed them. Unless noted, calls come from the whole dose curve; as a rule, active = well fitted curve in the direction sought with a large enough effect in the repeat runs; inconclusive = weak or mixed curves; inactive = no such curve, though single readings can be large; an effect the other way counts as inactive or inconclusive.

What was measured:
[1] = qHTS assay to identify small molecule agonists of the RXR signaling pathway - cell viability counter screen (AID 1159529); note: nearly all actives have a fitted effect of over 50% in size; note: potency is the fitted concentration of half-maximal effect
How it was run: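 Counter screen: CellTiter-Glo luminescence. Cells: RXR-alpha-UAS-bla HEK 293T. Medium: 2% charcoal-stripped FBS. Treatment: 16 h, 37 C. Reagent incubation: 30 min, RT.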

[2] = qHTS assay to identify small molecule antagonists of the retinoid acid receptor (RAR) signaling pathway - cell viability counter screen (AID 1159551); note: nearly all actives have a fitted effect of over 35% in size
How it was run: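 Viability of C3RL4 cells is quantified from ATP by luminescence after 6 h treatment at 37 C with compounds and 1 uM retinol.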

[3] = qHTS assay to identify small molecule antagonists of the retinoic acid receptor (RAR) signaling pathway (AID 1159552; note: nearly all actives have a fitted effect of over 50% in size; note: potency is the fitted concentration of half-maximal effect)
How it was run: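 Antagonism of retinol-induced RARE reporter activity was measured in C3RL4 cells. Exposure to compounds and 1 uM final retinol lasted 6 hr at 37 C, with luminescence as endpoint.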

[4] = qHTS assay to identify small molecule agonists of the retinoic acid receptor (RAR) signaling pathway (AID 1159553); note: potency is the fitted concentration of half-maximal effect
How it was run: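 Compounds dissolved in DMSO were pinned onto C3RL4 cells seeded the previous day, and plates were held 6 hr at 37 C. RARE-driven luciferase output was then read by luminescence.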

[5] = qHTS assay to identify small molecule antagonists of the estrogen related receptor (ERR) signaling pathway from Tox21 library - cell viability counter screen (AID 1224834); note: nearly all actives have a fitted effect of over 30% in size; note: potency is the fitted concentration of half-maximal effect
How it was run: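 In this quantitative HTS format, ERR cells receive compounds in DMSO and are incubated for 17.5 h at 37 C. Live-cell protease activity is then detected with CellTiter-Fluor.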

[6] = biological target: Luciferin 4-monooxygenase (Photinus pyralis) (UniProt P08659); assay: qHTS assay to identify small molecule inhibitors of firefly luciferase (AID 1224835); note: nearly all actives have a fitted effect of over 25% in size; note: potency is the fitted concentration of half-maximal effect
How it was run: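 Biochemical qHTS: compounds run as interplate titrations against purified firefly enzyme, with D-luciferin and ATP each at its KM concentration. Light output recorded by CCD imaging.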

[7] = qHTS assay to identify small molecule agonists of the constitutive androstane receptor (CAR) signaling pathway - cell viability counter screen (AID 1224836); note: series mostly up to about 92 µM; nearly all actives have a fitted effect of over 45% in size
How it was run: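 Double-stable HepG2 hepatoma cells (hCAR plus CYP2B6-2.2kb) are treated for 23 h at 37 C with test compounds in 15-point concentration series. PK11195 at 0.75 uM final is co-added. Cell viability is quantified by CellTiter-Fluor.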

[8] = qHTS assay to identify small molecule antagonists of the constitutive androstane receptor (CAR) signaling pathway - cell viability counter screen (AID 1224837); note: series mostly up to about 92 µM; nearly all actives have a fitted effect of over 45% in size
How it was run: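 In quantitative HTS format, compounds at 15 concentrations were applied to HepG2 cells double-transfected with hCAR and CYP2B6-2.2kb under 50 nM CITCO stimulation; live-cell protease activity was read after 23 hr via CellTiter-Fluor.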

[9] = biological target: Nuclear receptor subfamily 1 group I member 3 (Homo sapiens) (UniProt Q14994); assay: qHTS assay to identify small molecule antagonists of the constitutive androstane receptor (CAR) signaling pathway (AID 1224838); note: nearly all actives have a fitted effect of over 40% in size
How it was run: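 CITCO-stimulated (50 nM final) HepG2 cells stably transfected with hCAR and CYP2B6-2.2kb luciferase were exposed to compounds at 15 concentrations for 24 h at 37 C/5% CO2. A luciferase reagent was added and luminescence recorded after 30 min.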

[10] = biological target: Nuclear receptor subfamily 1 group I member 3 (Homo sapiens) (UniProt Q14994); assay: qHTS assay to identify small molecule agonists of the constitutive androstane receptor (CAR) signaling pathway (AID 1224839); note: nearly all actives have a fitted effect of over 15% in size; note: potency is the fitted concentration of half-maximal effect;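 for activation: HepG2 cells stably carrying human CAR and a CYP2B6 luciferase reporter; series mostly up to about 92 µM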
How it was run: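 Readout: firefly luciferase luminescence via ONE-Glo. System: HepG2 double-stable for hCAR and CYP2B6-2.2kb. Conditions: 15-point compound titration, PK11195 at 0.75 uM final, 24 h incubation.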

[11] = qHTS assay to identify small molecule antagonists of the estrogen related receptor signaling pathway with the pleiotropic PPARgamma coactivator (PGC) from Tox21 10K library - cell viability counter screen (AID 1224840; active = well fitted cell-killing curve with a large enough effect in the repeat runs, not every such curve was filed as active; note: nearly all actives have a fitted effect of over 40% in size; note: potency is the fitted concentration of half-maximal effect)
How it was run: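 Viability counter screen, PGC/ERR cells: 17.5 h compound exposure at 37 C, CellTiter-Fluor fluorescence endpoint.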

[12] = qHTS assay to identify small molecule agonists of the hypoxia (HIF-1) signaling pathway - cell viability counter screen (AID 1224844; calls by dose curve; note: nearly all actives have a fitted effect of over 50% in size; note: potency is the fitted concentration of half-maximal effect)
How it was run: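 Same wells as the HIF-1 reporter screen; ME-180 cells carrying HRE-bla, 17 hr treatment at 37C; CellTiter-Glo luminescence read after 30 min at room temperature.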

[13] = qHTS assay to identify small molecule agonists of the hypoxia (HIF-1) signaling pathway (AID 1224846; active = well fitted activation curve with a large enough effect in the signal ratio in the repeat runs, not every such curve was filed as active; the % refers to the signal ratio)
How it was run: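 In ME-180 cells bearing an HRE-bla construct, 17 h treatment with DMSO-dissolved compounds at 37C was followed by CCF4-AM loading to quantify reporter induction.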

[14] = biological target: Thyrotropin receptor (Homo sapiens) (UniProt P16473); assay: qHTS assay to identify small molecule agonists of the thyroid stimulating hormone receptor (TSHR) signaling pathway (AID 1224843; calls by dose curve; note: nearly all actives have a fitted effect of over 45% in size)
How it was run: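 HEK293/TSHR, 800 cells/well; cpd 30 min RT; add cAMP-d2 + anti-cAMP-cryptate, 1 h RT; fluorescence read on plate reader. 15-pt titration, n=3.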

[15] = qHTS assay to identify small molecule agonists of H2AX (AID 1224845; active = well fitted activation curve with a large enough effect in the signal ratio in the repeat runs, not every such curve was filed as active; the % refers to the signal ratio; note: potency is the fitted concentration of half-maximal effect)
How it was run: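 Wild-type CHO-K1 cells, plated overnight, exposed 3hr at 37C to 15 concentrations (0.76% DMSO final). Lysed, then HTRF anti-pH2AX (S139) cryptate and anti-H2AX-d2 antibodies, 24 hr room temperature; 665/620 nm emission read.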

[16] = qHTS assay to identify small molecule antagonists of the estrogen related receptor (ERR) signaling pathway - cell viability counter screen (AID 1224818); note: series mostly up to about 46 µM
How it was run: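 Cytotoxicity check run alongside the ERR antagonist screen: cells exposed to test compounds 17.5 h at 37 C, viability taken as CellTiter-Fluor fluorescence intensity.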

[17] = qHTS assay to identify small molecule antagonists of the estrogen related receptor signaling pathway with the pleiotropic PPARgamma coactivator (PGC) cell viability counter screen (AID 1224822; note: series mostly up to about 46 µM)
How it was run: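 Viable cell signal (CellTiter-Fluor, 30 min, 37 C/5% CO2) was measured in PGC/ERR cells after a 17.5 h compound incubation.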

[18] = qHTS assay to identify small molecule antagonists of the estrogen related receptor signaling pathway with the pleiotropic PPARgamma coactivator (PGC) from Tox21 10K library (AID 1224841; call rule not given here; note: actives are mostly falling curves and most rising ones were filed inactive; nearly all actives have a fitted effect of over 50% in size; note: potency is the fitted concentration of half-maximal effect)
How it was run: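 In the PGC/ERR line, DMSO solutions of test chemicals are pin-delivered to 2,000 cells/well six hours after dispensing. Following eighteen hours' incubation, One-Glo reagent is added and luminescence recorded.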

[19] = qHTS assay to identify small molecule agonists of the estrogen related receptor signaling pathway with the pleiotropic PPARgamma coactivator (PGC) from Tox21 10K library (AID 1224842); note: nearly all actives have a fitted effect of over 15% in size
How it was run: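 PGC/ERR reporter cell line, 2,000 cells per well, incubated 6 h at 37 C before 23 nL compound in DMSO was added. After 18 h at 37 C, One-Glo luminescence read following 30 min at room temperature.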

[20] = biological target: Retinoic acid receptor RXR-alpha (Homo sapiens) (UniProt P19793); assay: qHTS assay to identify small molecule agonists of the RXR signaling pathway (AID 1159527; calls by dose curve; note: nearly all actives have a fitted effect of over 35% in size)
How it was run: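 Compounds in DMSO were added to RXR-alpha-UAS-bla HEK 293T cells kept in 2% charcoal-stripped serum, and incubated 16 hr at 37 C with 5% CO2. Reporter signal came from a 2 hr B/G FRET substrate step.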

Measured: Potency

Thyrotropin receptor (Homo sapiens), sequence (P16473 whole entry, looked up): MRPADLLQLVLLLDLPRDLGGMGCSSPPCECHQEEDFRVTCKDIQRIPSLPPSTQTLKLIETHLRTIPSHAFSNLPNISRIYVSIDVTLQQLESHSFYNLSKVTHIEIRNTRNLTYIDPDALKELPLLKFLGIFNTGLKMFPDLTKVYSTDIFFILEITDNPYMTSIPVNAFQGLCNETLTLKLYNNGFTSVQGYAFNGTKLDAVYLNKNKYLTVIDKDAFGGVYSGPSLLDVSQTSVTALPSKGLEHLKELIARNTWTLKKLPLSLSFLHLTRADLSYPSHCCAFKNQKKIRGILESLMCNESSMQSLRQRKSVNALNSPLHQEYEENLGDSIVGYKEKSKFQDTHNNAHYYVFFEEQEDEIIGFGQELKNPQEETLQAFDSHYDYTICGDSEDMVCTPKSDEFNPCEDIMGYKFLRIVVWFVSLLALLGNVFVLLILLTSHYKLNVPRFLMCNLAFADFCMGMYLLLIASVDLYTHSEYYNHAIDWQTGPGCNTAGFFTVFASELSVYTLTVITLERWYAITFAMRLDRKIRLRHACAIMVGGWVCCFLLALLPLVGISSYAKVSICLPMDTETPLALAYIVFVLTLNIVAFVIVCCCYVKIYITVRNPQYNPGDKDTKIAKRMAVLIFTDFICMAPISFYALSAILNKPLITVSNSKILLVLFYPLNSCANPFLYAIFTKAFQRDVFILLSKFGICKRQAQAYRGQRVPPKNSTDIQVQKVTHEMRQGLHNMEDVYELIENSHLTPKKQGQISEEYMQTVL
Luciferin 4-monooxygenase (Photinus pyralis), sequence (P08659 whole entry, looked up): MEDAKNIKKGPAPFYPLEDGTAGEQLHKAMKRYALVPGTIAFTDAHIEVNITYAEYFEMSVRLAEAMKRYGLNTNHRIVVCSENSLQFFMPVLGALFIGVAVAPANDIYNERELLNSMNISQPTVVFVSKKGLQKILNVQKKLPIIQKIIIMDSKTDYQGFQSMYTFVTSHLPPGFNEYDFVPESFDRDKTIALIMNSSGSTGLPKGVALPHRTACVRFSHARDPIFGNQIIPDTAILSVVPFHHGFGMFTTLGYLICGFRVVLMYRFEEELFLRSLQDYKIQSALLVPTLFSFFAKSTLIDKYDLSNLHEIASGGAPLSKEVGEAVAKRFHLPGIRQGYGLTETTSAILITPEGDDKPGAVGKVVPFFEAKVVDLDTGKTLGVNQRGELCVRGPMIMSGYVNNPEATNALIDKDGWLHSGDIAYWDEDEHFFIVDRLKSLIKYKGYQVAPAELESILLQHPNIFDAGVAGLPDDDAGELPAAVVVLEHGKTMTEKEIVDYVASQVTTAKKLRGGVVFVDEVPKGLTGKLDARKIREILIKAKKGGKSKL
Nuclear receptor subfamily 1 group I member 3 (Homo sapiens), sequence (Q14994 whole entry, looked up): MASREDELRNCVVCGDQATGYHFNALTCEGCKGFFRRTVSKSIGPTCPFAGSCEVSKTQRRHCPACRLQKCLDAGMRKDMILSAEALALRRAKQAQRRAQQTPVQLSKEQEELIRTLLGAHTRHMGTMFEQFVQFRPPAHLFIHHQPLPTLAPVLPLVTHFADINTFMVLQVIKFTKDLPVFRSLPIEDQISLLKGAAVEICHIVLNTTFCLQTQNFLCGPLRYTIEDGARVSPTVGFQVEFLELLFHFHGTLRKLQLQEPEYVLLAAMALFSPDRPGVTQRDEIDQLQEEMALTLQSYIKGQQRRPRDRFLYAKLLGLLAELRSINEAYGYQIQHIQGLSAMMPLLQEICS
Retinoic acid receptor RXR-alpha (Homo sapiens), sequence (P19793 whole entry, looked up): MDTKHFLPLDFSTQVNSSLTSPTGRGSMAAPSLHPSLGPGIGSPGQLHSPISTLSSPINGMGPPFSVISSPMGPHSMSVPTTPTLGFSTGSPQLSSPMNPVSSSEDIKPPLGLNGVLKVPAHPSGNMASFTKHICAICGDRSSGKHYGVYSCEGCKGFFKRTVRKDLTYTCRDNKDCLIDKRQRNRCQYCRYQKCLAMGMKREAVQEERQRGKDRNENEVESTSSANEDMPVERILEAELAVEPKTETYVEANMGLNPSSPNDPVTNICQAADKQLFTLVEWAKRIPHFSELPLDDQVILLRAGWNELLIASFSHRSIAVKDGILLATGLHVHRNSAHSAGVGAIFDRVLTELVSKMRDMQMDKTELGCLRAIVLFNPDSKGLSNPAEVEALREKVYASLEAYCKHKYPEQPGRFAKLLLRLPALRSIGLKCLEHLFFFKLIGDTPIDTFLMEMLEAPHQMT

CCCSc1ccc2nc(NC(=O)OC)[nH]c2c1
active: [4] 6.11 µM and 21.1 µM | [6] 3.99 µM and 4.36 µM | [10] 9.44 µM
inactive: [1] | [2] | [3] | [5] | [7] | [8] | [9] | [11] | [12] | [13]

CCCCCC/C(C=O)=C\c1ccccc1
inactive: [1] | [2] | [3] | [5] | [7] | [8] | [9] | [10] | [11] | [14] | [12] | [15] | [13]

CCCCCCCCCCCCOCCO
active: [6] 25.2 µM and 30.9 µM
inactive: [1] | [2] | [3] | [5] | [7] | [8] | [10] | [14] | [12] | [15] | [13]

Cc1cnc(C(=O)NCCc2ccc(S(=O)(=O)NC(=O)NC3CCCCC3)cc2)cn1
inactive: [1] | [2] | [16] | [17] | [5] | [6] | [7] | [8] | [14] | [12]

C=CCOC(=O)c1ccccc1C(=O)OCC=C
inactive: [1] | [2] | [3] | [5] | [6] | [7] | [8] | [14] | [12] | [15] | [13]

O=C(OCCOCCOC(=O)c1ccccc1)c1ccccc1
inactive: [1] | [2] | [3] | [5] | [6] | [7] | [8] | [10] | [12] | [15] | [13]

COS(C)(=O)=O
35.7 µM (active) and inactive: [18]
inactive: [1] | [2] | [5] | [6] | [7] | [8] | [10] | [11] | [19] | [14] | [12] | [15] | [13]

CC(c1cc2ccccc2s1)N(O)C(N)=O (stereo not given)
inactive: [20] | [1] | [2] | [5] | [6] | [7] | [8] | [11] | [12] | [15] | [13]

Oc1cccc2ccccc12
active: [10] 62.8 µM and 61.1 µM | [15] 103 µM
inactive: [20] | [1] | [2] | [5] | [7] | [8] | [9] | [11] | [14] | [12] | [13]

C=C(C)C(=O)O[C@H]1C[C@@H]2CC[C@@]1(C)C2(C)C
2.24 µM (active) and inactive: [15]
inactive: [20] | [2] | [19] | [14] | [13]
8.58 µM (active) and inactive: [5]
60.8 µM (active) and inactive: [18]
1.94 µM (active) and inactive: [12]
19.9 µM (active) and inactive: [6]
15.4 µM (active) and inactive: [1]
13.6 µM (active) and inactive: [11]

CCCCC(CC)CO (stereo not given)
inactive: [1] | [2] | [5] | [6] | [7] | [8] | [10] | [11] | [14] | [12] | [15] | [13]

CCCCC(CC)COC(=O)C(C#N)=C(c1ccccc1)c1ccccc1 (stereo not given)
inactive: [1] | [2] | [4] | [5] | [6] | [7] | [8] | [11] | [18] | [19] | [14] | [12] | [15] | [13]
active: [3] 30.6 µM

C#C[C@]1(O)CC[C@H]2[C@@H]3CCC4=CC(=O)CC[C@@H]4[C@H]3CC[C@@]21C
active: [3] 27.3 µM and 11.9 µM | [15] 28.4 µM and 19.6 µM
inactive: [1] | [2] | [5] | [6] | [7] | [8] | [10] | [14] | [12]

COc1ccc(Cl)cc1C(=O)NCCc1ccc(S(=O)(=O)NC(=O)NC2CCCCC2)cc1
inactive: [1] | [2] | [3] | [16] | [17] | [5] | [7] | [8] | [10] | [11] | [14] | [12] | [15]

CC(C)CC(=O)CC(C)C
inactive: [20] | [1] | [2] | [5] | [6] | [7] | [8] | [11] | [18] | [19] | [12] | [15] | [13]

CSCCC=O
inactive: [1] | [2] | [3] | [5] | [6] | [7] | [8] | [9] | [10] | [18] | [19] | [12] | [15] | [13]

CCCCCCCCCCCCCCO
inactive: [20] | [1] | [2] | [5] | [7] | [8] | [11] | [14] | [12] | [15] | [13]
active: [6] 22.7 µM

CCc1ccc(CCOc2ccc(CC3SC(=O)NC3=O)cc2)nc1 (stereo not given)
inactive: [1] | [2] | [5] | [7] | [8] | [9] | [10] | [12] | [15] | [13]
active: [6] 31.7 µM and 24.5 µM

CCCCCCCCCC
inactive: [20] | [1] | [2] | [5] | [6] | [7] | [8] | [14] | [12] | [15] | [13]

OCc1cccnc1
inactive: [20] | [1] | [2] | [5] | [6] | [7] | [8] | [11] | [12] | [15]

CCCCC(CC)COC(=O)CCCCC(=O)OCC(CC)CCCC (stereo not given)
inactive: [1] | [2] | [3] | [4] | [5] | [6] | [7] | [8] | [10] | [14] | [12] | [15] | [13]
